{"source": "PubChem BioAssay (EPA / NIEHS)", "note": "Activity calls are given as the source filed them. How the source made its calls: active means hit-call score of the fitted dose curve at least 0.9, where 1 is the maximum; inconclusive means response in the unintended direction; inactive means score below 0.9.", "data": [{"target": "Muscarinic acetylcholine receptor M5 (Homo sapiens) (UniProt P08912)", "sequence (P08912 whole entry, looked up)": "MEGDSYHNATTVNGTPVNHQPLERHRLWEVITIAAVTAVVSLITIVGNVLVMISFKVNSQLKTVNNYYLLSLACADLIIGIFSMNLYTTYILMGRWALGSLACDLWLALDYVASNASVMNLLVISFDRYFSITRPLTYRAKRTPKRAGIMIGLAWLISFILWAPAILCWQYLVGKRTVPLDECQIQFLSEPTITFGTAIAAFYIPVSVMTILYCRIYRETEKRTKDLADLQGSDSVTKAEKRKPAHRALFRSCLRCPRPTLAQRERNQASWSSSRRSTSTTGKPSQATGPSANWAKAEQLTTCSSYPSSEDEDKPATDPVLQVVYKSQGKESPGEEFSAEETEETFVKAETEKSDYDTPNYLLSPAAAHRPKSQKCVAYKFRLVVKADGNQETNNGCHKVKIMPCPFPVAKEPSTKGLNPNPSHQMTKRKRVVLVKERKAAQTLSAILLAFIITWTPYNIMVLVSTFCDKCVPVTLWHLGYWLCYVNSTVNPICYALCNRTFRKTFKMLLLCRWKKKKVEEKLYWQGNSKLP", "assay": "NVS_GPCR_hM5: NovaScreen (NVS) G Protein-Coupled Receptor Assay for human Muscarinic, M5 Receptor (AID 2283275)", "method": "NVS_GPCR_hM5 is a biochemical, single-readout assay that uses extracted gene-proteins from CHO in a cell-free assay. Measurements were taken 1 hour after chemical dosing in a 96-well plate.NVS_GPCR_hM5 is one of one assay component(s) measured or calculated from the NVS_GPCR_hM5 assay. It is designed to make measurements of radioligand binding, a form of binding reporter, as detected with scintillation counting signals by Filter-based radiodetection technology.Data from the assay component NVS_GPCR_hM5 was analyzed into 1 assay endpoint. This assay endpoint, NVS_GPCR_hM5, was analyzed in the positive analysis fitting direction relative to DMSO as the negative control and baseline of activity. Using a type of binding reporter, loss-of-signal activity can be used to understand changes in the binding as they relate to the gene CHRM5. Furthermore, this assay endpoint can be referred to as a primary readout, because the performed assay has only produced 1 assay endpoint. To generalize the intended target to other relatable targets, this assay endpoint is annotated to the gpcr intended target family, where the subfamily is rhodopsin-like receptor.\nBinding assays used specific radioligands (tritiated, iodinated) with non-radioactive competitive displacement ligands in agonist or antagonist protocols (as indicated) and various reference compounds and inhibitors to titrate specific binding to receptors and transporters. Most enzyme assays (CYPs, kinases, phosphatases, proteases, HDACs) used recombinant protein and specific substrates (fluorescence mostly, some colorimetric and radioactive) and inhibitors, followed by a biochemical separation of substrate and product. All assays for the biochemical HTS were initially run in duplicate at a single concentration (10 uM for CYP450 assays and 25 uM for all others). Assay-chemical combinations meeting a pre-defined threshold (e.g., 30% inhibition and other criteria defined below) were then run in singleton concentration-response format with maximum concentration of 20 uM for CYPs and 50 uM for all others. Each assay was run with positive and negative controls, and concurrent controls on every plate. The follow-up (secondary) screen tested active chemical-pairs in concentration series, as well as a few additional assays not tested in the primary screen, some selected negative inactives, and several cases re-run in the concentration series for confirmatory purposes.", "values": [{"compound": "CCOC(=O)COc1ccc2c(c1)CC(NCC(O)c1cccc(Cl)c1)CC2", "note": "(stereo unspecified)", "AC50": "3.75 µM (active)"}, {"compound": "Nc1ccc(Nc2ccccc2)cc1", "outcome": "inactive"}, {"compound": "CCOC(=O)c1ccc(C2CCC(NC[C@H](O)COc3ccc(O)c(NS(C)(=O)=O)c3)CC2)cc1", "note": "(stereo partly specified)", "AC50": "3.42 µM (active)"}, {"compound": "CNS(=O)(=O)c1cc(C(=O)N2CCC(CCN3C4CCC3CC(n3c(C)nc5ccccc53)C4)(c3cccc(F)c3)CC2)c(Cl)cc1F", "note": "(stereo unspecified)", "outcome": "inactive"}, {"compound": "COCCOc1cc2cc(C(=O)NC3CCN(C(C)C)CC3)n(CC(=O)Nc3ccc(Cl)cn3)c2cn1", "outcome": "inactive"}, {"compound": "COc1cccc(-c2ccc(/C=C\\CN3CCCCCC3)cc2Cl)c1", "AC50": "6.57 µM (active)"}, {"compound": "Cc1[nH]cnc1C[C@H]1CCc2c(C)c3ccccc3n2C1=O", "AC50": "11.9 µM (active)"}, {"compound": "CN(C)c1ccc(N=NS(=O)(=O)O)cc1", "outcome": "inactive"}, {"compound": "CCc1cc(SCc2sc(-c3ccc(C(F)(F)F)cc3)nc2CN2CCN(c3ccc(OC)cc3)CC2)ccc1OCC(=O)O", "AC50": "9.13 µM (active)"}, {"compound": "CC[C@H]1CC[C@H](NCc2cc3c(cc2OC)[C@H]2C[C@H]2C(=O)N3C)[C@H](c2ccccc2)N1", "AC50": "7.73 µM (active)"}, {"compound": "CCCN(C1CCN(C(=O)C2CCNCC2)CC1)[C@@H]1CCc2ccc(OC)cc2C1", "AC50": "0.0807 µM (active)"}]}]}
